{"source": "PubChem BioAssay (NCATS)", "note": "Results filed as inconclusive are left out. Where a call stands in place of a potency, no number is given. The source made the active and inactive calls. Calls come from the whole dose curve; as a rule, active = well fitted inhibition curve with a large enough effect; inconclusive = small, poorly fitted or top-dose-only effect; inactive = flat fitted curve, though single readings scatter."}
{"system": "CP265", "test": "qHTS profiling for inhibitors of Plasmodium falciparum proliferation (AID 504749); note: nearly all actives have a fitted effect of over 60% in size", "conditions": "P. falciparum in erythrocytes, SYBR Green DNA, 72 h; series mostly up to 28.7 µM", "how_it_was_run": "(§1)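 P. falciparum-infected erythrocytes (0.3% parasitemia, 2.5% hematocrit) incubated with compound 72 h at 37 C, 5% CO2. Parasite DNA detected by SYBR Green after lysis, overnight at room temperature; normalised to 0.29 uM artemisinin and DMSO.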"}
{"smiles": "CCCOC(=O)c1ccccc1O", "Potency": "inactive"}
{"smiles": "COc1cc2c(cc1OC)[C@@H](Cc1cc(OC)c(OC)c(OC)c1)[N+](C)(CCCOC(=O)CC/C=C/CCC(=O)OCCC[N+]1(C)CCc3cc(OC)c(OC)cc3[C@H]1Cc1cc(OC)c(OC)c(OC)c1)CC2", "note": "(stereo partly drawn)", "Potency": "inactive"}
{"smiles": "OC[C@H]1O[C@@](CO)(O[C@H]2O[C@H](CO)[C@@H](O)[C@H](O)[C@H]2O)[C@@H](O)[C@@H]1O", "Potency": "inactive"}
{"smiles": "CCC(Cc1c(I)cc(I)c(O)c1I)C(=O)O", "note": "(stereo not drawn)", "Potency": "inactive"}
{"smiles": "Nc1ncnc2c1ncn2CCOCP(=O)(O)O", "Potency": "inactive"}
{"smiles": "O=C(O)CCC/C=C\\C[C@@H]1[C@@H](/C=C/[C@@H](O)COc2cccc(Cl)c2)[C@H](O)C[C@@H]1O", "Potency": "inactive"}
{"smiles": "N=C(N)n1cccn1", "Potency": "inactive"}
{"smiles": "CCSc1ccc2c(c1)N(CCCN1CCN(C)CC1)c1ccccc1S2", "Potency": "inactive"}
{"smiles": "CC(C)c1nc(N(C)S(C)(=O)=O)nc(-c2ccc(F)cc2)c1/C=C/C(O)CC(O)CC(=O)O", "note": "(stereo not drawn)", "Potency": "inactive"}
{"smiles": "CCOC(C)OCC", "Potency": "inactive"}
{"smiles": "NCCN", "Potency": "inactive"}
{"smiles": "CC(CC=O)CCCC(C)(C)O", "note": "(stereo not drawn)", "Potency": "inactive"}
{"smiles": "CC(C)(COP(=O)(O)OP(=O)(O)OC[C@H]1O[C@@H](n2cnc3c(N)ncnc32)[C@H](O)[C@@H]1OP(=O)(O)O)C(O)C(=O)NCCC(=O)NCCS", "note": "(stereo partly drawn)", "Potency": "inactive"}
{"smiles": "O=C1c2ccccc2CN2C(=O)c3ccccc3CN12", "Potency": "inactive"}
{"smiles": "O=C1c2ccccc2C(=O)C1c1ccc(F)cc1", "Potency": "inactive"}
{"smiles": "CNC(=O)C[C@@H](N)C(=O)N[C@@H](C(=O)N[C@@H]1C(=O)N2[C@@H]1SC(C)(C)[C@@H]2C(=O)O)c1ccc(O)cc1", "Potency": "inactive"}
{"smiles": "CCCCCc1ccc(C)cc1O", "Potency": "inactive"}
{"smiles": "C=CC(C)(O)CC/C=C(\\C)CCC=C(C)C", "note": "(stereo not drawn)", "Potency": "inactive"}
{"smiles": "Cc1ccc(S(=O)(=O)NCl)cc1", "Potency": "inactive"}
{"smiles": "CN1c2c(nc(N)[nH]c2=O)NCC1CNc1ccc(C(=O)NC(CCC(=O)O)C(=O)O)cc1", "note": "(stereo not drawn)", "Potency": "inactive"}
{"smiles": "NC(=O)[C@@H]1CCCN1C(=O)[C@H](Cc1cnc[nH]1)NC(=O)[C@@H]1CCC(=O)N1", "Potency": "inactive"}
{"smiles": "CN(C)CCOc1ccc(/C(=C(/CCCl)c2ccccc2)c2ccccc2)cc1", "Potency": "inactive"}
{"smiles": "CC1(O)CCC(C(C)(C)O)CC1", "note": "(stereo not drawn)", "Potency": "inactive"}
{"smiles": "COc1ccccc1N1CCN(CCCC(=O)c2ccc(F)cc2)CC1", "Potency": "inactive"}
{"smiles": "CC(C)[C@@H](N)C(=O)O", "Potency": "inactive"}
{"smiles": "CN(C)c1ccc(C(=C2C=CC(=[N+](C)C)C=C2)c2c(O)c(S(=O)(=O)[O-])cc3cc(S(=O)(=O)O)ccc23)cc1", "Potency": "inactive"}
{"smiles": "COc1cc(S(C)=O)ccc1-c1nc2ncccc2[nH]1", "note": "(stereo not drawn)", "Potency": "inactive"}
{"smiles": "Oc1cc(O)cc(O)c1", "Potency": "inactive"}
{"smiles": "N[C@H](CC(=O)O)C(=O)O", "Potency": "inactive"}
{"smiles": "C/C=C/C=C/C(=O)O", "Potency": "inactive"}
{"smiles": "C=C(C)C1CC=C(C)CC1", "note": "(stereo not drawn)", "Potency": "inactive"}
{"smiles": "Nc1ncnc2c1ncn2[C@H]1CC[C@@H](CO)O1", "Potency": "inactive"}
{"smiles": "NCC[C@H](O)C(=O)N[C@@H]1C[C@H](N)[C@@H](O[C@H]2O[C@H](CN)CC[C@H]2N)[C@H](O)[C@H]1O[C@H]1O[C@H](CO)[C@@H](O)[C@H](N)[C@H]1O", "Potency": "inactive"}
{"smiles": "[O]=[Bi][O]C(=O)[O][Bi]=[O]", "Potency": "inactive"}
{"smiles": "Cc1c(Cl)cccc1Nc1ncccc1C(=O)O", "Potency": "inactive"}
{"smiles": "CC1(C)S[C@@H]2[C@H](NC(=O)C3(N)CCCCC3)C(=O)N2[C@H]1C(=O)O", "Potency": "inactive"}
{"smiles": "CCCCCCCCCCCC(=O)OCC(O)CO", "note": "(stereo not drawn)", "Potency": "inactive"}
{"smiles": "COc1ccc(C(=O)c2ccc(C)cc2)c(O)c1", "Potency": "inactive"}
{"smiles": "O=C1NCCN1c1ncc([N+](=O)[O-])s1", "Potency": "inactive"}
{"system": "CP266", "test": "qHTS profiling for inhibitors of Plasmodium falciparum proliferation (AID 504749); note: nearly all actives have a fitted effect of over 60% in size", "conditions": "P. falciparum in erythrocytes, SYBR Green DNA, 72 h; series mostly up to 28.7 µM", "how_it_was_run": "as §1"}
{"smiles": "CCCOC(=O)c1ccccc1O", "Potency": "inactive"}
{"smiles": "COc1cc2c(cc1OC)[C@@H](Cc1cc(OC)c(OC)c(OC)c1)[N+](C)(CCCOC(=O)CC/C=C/CCC(=O)OCCC[N+]1(C)CCc3cc(OC)c(OC)cc3[C@H]1Cc1cc(OC)c(OC)c(OC)c1)CC2", "note": "(stereo partly drawn)", "Potency": "inactive"}
{"smiles": "OC[C@H]1O[C@@](CO)(O[C@H]2O[C@H](CO)[C@@H](O)[C@H](O)[C@H]2O)[C@@H](O)[C@@H]1O", "Potency": "inactive"}
{"smiles": "CCC(Cc1c(I)cc(I)c(O)c1I)C(=O)O", "note": "(stereo not drawn)", "Potency": "inactive"}
{"smiles": "Nc1ncnc2c1ncn2CCOCP(=O)(O)O", "Potency": "inactive"}
{"smiles": "O=C(O)CCC/C=C\\C[C@@H]1[C@@H](/C=C/[C@@H](O)COc2cccc(Cl)c2)[C@H](O)C[C@@H]1O", "Potency": "inactive"}
{"smiles": "N=C(N)n1cccn1", "Potency": "inactive"}
{"smiles": "CCSc1ccc2c(c1)N(CCCN1CCN(C)CC1)c1ccccc1S2", "Potency": "inactive"}
{"smiles": "CC(C)c1nc(N(C)S(C)(=O)=O)nc(-c2ccc(F)cc2)c1/C=C/C(O)CC(O)CC(=O)O", "note": "(stereo not drawn)", "Potency": "inactive"}
{"smiles": "CCOC(C)OCC", "Potency": "inactive"}
{"smiles": "NCCN", "Potency": "inactive"}
{"smiles": "CC(CC=O)CCCC(C)(C)O", "note": "(stereo not drawn)", "Potency": "inactive"}
{"smiles": "CC(C)(COP(=O)(O)OP(=O)(O)OC[C@H]1O[C@@H](n2cnc3c(N)ncnc32)[C@H](O)[C@@H]1OP(=O)(O)O)C(O)C(=O)NCCC(=O)NCCS", "note": "(stereo partly drawn)", "Potency": "inactive"}
{"smiles": "O=C1c2ccccc2CN2C(=O)c3ccccc3CN12", "Potency": "inactive"}
{"smiles": "O=C1c2ccccc2C(=O)C1c1ccc(F)cc1", "Potency": "inactive"}
{"smiles": "CNC(=O)C[C@@H](N)C(=O)N[C@@H](C(=O)N[C@@H]1C(=O)N2[C@@H]1SC(C)(C)[C@@H]2C(=O)O)c1ccc(O)cc1", "Potency": "inactive"}
{"smiles": "CCCCCc1ccc(C)cc1O", "Potency": "inactive"}
{"smiles": "C=CC(C)(O)CC/C=C(\\C)CCC=C(C)C", "note": "(stereo not drawn)", "Potency": "inactive"}
{"smiles": "Cc1ccc(S(=O)(=O)NCl)cc1", "Potency": "inactive"}
{"smiles": "CN1c2c(nc(N)[nH]c2=O)NCC1CNc1ccc(C(=O)NC(CCC(=O)O)C(=O)O)cc1", "note": "(stereo not drawn)", "Potency": "inactive"}
{"smiles": "NC(=O)[C@@H]1CCCN1C(=O)[C@H](Cc1cnc[nH]1)NC(=O)[C@@H]1CCC(=O)N1", "Potency": "inactive"}
{"smiles": "CN(C)CCOc1ccc(/C(=C(/CCCl)c2ccccc2)c2ccccc2)cc1", "Potency": "inactive"}
{"smiles": "CC1(O)CCC(C(C)(C)O)CC1", "note": "(stereo not drawn)", "Potency": "inactive"}
{"smiles": "COc1ccccc1N1CCN(CCCC(=O)c2ccc(F)cc2)CC1", "Potency": "inactive"}
{"smiles": "CC(C)[C@@H](N)C(=O)O", "Potency": "inactive"}
{"smiles": "CN(C)c1ccc(C(=C2C=CC(=[N+](C)C)C=C2)c2c(O)c(S(=O)(=O)[O-])cc3cc(S(=O)(=O)O)ccc23)cc1", "Potency": "inactive"}
{"smiles": "COc1cc(S(C)=O)ccc1-c1nc2ncccc2[nH]1", "note": "(stereo not drawn)", "Potency": "inactive"}
{"smiles": "Oc1cc(O)cc(O)c1", "Potency": "inactive"}
{"smiles": "N[C@H](CC(=O)O)C(=O)O", "Potency": "inactive"}
{"smiles": "C/C=C/C=C/C(=O)O", "Potency": "inactive"}
{"smiles": "C=C(C)C1CC=C(C)CC1", "note": "(stereo not drawn)", "Potency": "inactive"}
{"smiles": "Nc1ncnc2c1ncn2[C@H]1CC[C@@H](CO)O1", "Potency": "inactive"}
{"smiles": "NCC[C@H](O)C(=O)N[C@@H]1C[C@H](N)[C@@H](O[C@H]2O[C@H](CN)CC[C@H]2N)[C@H](O)[C@H]1O[C@H]1O[C@H](CO)[C@@H](O)[C@H](N)[C@H]1O", "Potency": "inactive"}
{"smiles": "[O]=[Bi][O]C(=O)[O][Bi]=[O]", "Potency": "inactive"}
{"smiles": "Cc1c(Cl)cccc1Nc1ncccc1C(=O)O", "Potency": "inactive"}
{"smiles": "CC1(C)S[C@@H]2[C@H](NC(=O)C3(N)CCCCC3)C(=O)N2[C@H]1C(=O)O", "Potency": "inactive"}
{"smiles": "CCCCCCCCCCCC(=O)OCC(O)CO", "note": "(stereo not drawn)", "Potency": "inactive"}
{"smiles": "COc1ccc(C(=O)c2ccc(C)cc2)c(O)c1", "Potency": "inactive"}
{"smiles": "O=C1NCCN1c1ncc([N+](=O)[O-])s1", "Potency": "inactive"}
